Mtb betalactam: beta-lactam sensitization of Mtb H37Rv; M. tuberculosis H37Rv growth with meropenem, percent inhibition; inhibition, % at 25 µM; 0.27% of 330,000 active; call rule not given here;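 further: growth measured after seven days incubation then overnight dye step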
GDH-TPI inh: counter-screen for M. tuberculosis FBA inhibitors: GDH-TPI coupled enzymes; GDH-TPI coupled enzyme counterscreen, NADH absorbance; 1.2% of 360,000 active; AID 588335; inhibition, % at 4.8 µM; in the data active means inhibition above about 30%
Mtb UGM inh: blocks M. tuberculosis UGM enzyme | AID 504406 | inhibition, % at 10 µM | 0.06% of 320,000 active | purified UGM, fluorescence polarization probe displacement | P9WIQ1; in the data active means inhibition above about 10%, passing the limit was not always enough
Rv3671c inh: inhibitors of M. tuberculosis serine protease Rv3671c; P9WHR9; inhibition, % at 5.96 µM; 0.048% of 320,000 active; AID 2606; in the data active means inhibition above about 38%;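 further: extracellular domain of Rv3671c used as enzyme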
Target sequence (P9WHR9 whole entry, looked up, the tested form may be a part): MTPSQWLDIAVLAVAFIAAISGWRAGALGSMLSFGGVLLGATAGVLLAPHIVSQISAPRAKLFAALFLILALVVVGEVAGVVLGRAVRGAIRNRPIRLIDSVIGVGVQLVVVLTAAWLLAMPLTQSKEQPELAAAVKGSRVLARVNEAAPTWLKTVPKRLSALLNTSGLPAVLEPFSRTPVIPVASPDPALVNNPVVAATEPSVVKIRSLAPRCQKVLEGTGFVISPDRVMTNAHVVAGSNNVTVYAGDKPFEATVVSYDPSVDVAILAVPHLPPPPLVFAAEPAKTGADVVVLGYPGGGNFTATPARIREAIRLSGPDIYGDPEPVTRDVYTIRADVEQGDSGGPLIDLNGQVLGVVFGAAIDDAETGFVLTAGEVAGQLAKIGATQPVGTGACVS
RecA intein inh: inhibitors of M. tuberculosis RecA intein splicing; cell-free RecA intein splicing, fluorescence; inhibition, % (concentration not given with the values); 0.75% of 290,000 active; AID 2221; in the data active means inhibition above about 30%
Mtb FBA inh: Mtb fructose-bisphosphate aldolase inhibition; purified M. tuberculosis FBA, fluorescence read-out; inhibition, % at 1 µM; P9WQA3; AID 588726; 2.3% of 360,000 active; in the data active means inhibition above about 27%
A number is an active result; i = inactive; nt = not tested or not shown; + = active, no number. The list is not random: actives were taken first. Their share in the collection is about 4%.

SMILES	Mtb betalactam	GDH-TPI inh	Mtb UGM inh	Rv3671c inh	RecA intein inh	Mtb FBA inh
CC(C)c1ccc(NC2CCCN(C(=O)C3=NN(C)C(=O)CC3)C2)cc1 (stereo not drawn)	i	i	i	i	i	i
Cc1nn2cnnc2c(C)c1Cc1ccc(Cl)cc1	i	i	i	i	i	i
COc1ccc(-c2[nH]c(-c3ccc(C(=O)O)cc3)nc2-c2ccccc2)cc1	i	i	i	i	i	+
COc1ccc(Br)cc1C(=O)NC(=S)Nc1c(C)n(C)n(-c2ccccc2)c1=O	i	i	i	i	i	i
CCc1noc(C)c1C(=O)Nc1ccc(Cl)c(S(=O)(=O)N2CCCCC2)c1	i	i	i	i	i	i
COc1ccc2nc3ccccc3nc2c1NC(=O)c1ccc(Cl)cc1Cl	i	i	37	i	i	i
CCOC(=O)C(C(=O)OCC)C1N=C(N)N=C2Oc3ccccc3N21 (stereo not drawn)	i	49	i	i	i	i
CCC(C)Nc1cc(C)c(C#N)c2nc3ccccc3n12 (stereo not drawn)	i	i	i	i	i	+
CC(=O)NN(O)C1N(C)C(=O)N(Cc2ccccc2)C1(C)C (stereo not drawn)	i	i	i	i	i	i
N/C(=N/OC(=O)c1cccc([N+](=O)[O-])c1)c1cccc([N+](=O)[O-])c1	i	i	i	i	i	i
COc1ccccc1N1CCN(C2CCCN(C(=O)CC(F)(F)F)C2)CC1 (stereo not drawn)	i	i	i	i	i	i
CSC[C@H]1CN(c2ccccc2)C(=O)[C@@H]1CC(=O)Nc1ccccc1	nt	i	nt	nt	nt	i
COc1c(O)ccc(/C=N\NC(=O)c2ccc3c(c2)OCO3)c1[N+](=O)[O-]	i	33	i	i	i	i
COC(=NC(C)C)NC(C)C	i	nt	i	i	i	nt
O=[N+]([O-])c1ccc(Cl)c(-c2ccc(/C=N/n3cnnc3)o2)c1	i	52.5	i	i	i	i
CN(C)C(=O)COC(=O)c1cc(Cl)cc(Cl)c1N	i	i	i	i	i	127
CC(=O)NC(c1ccc(F)c(F)c1)c1nc(-c2cccs2)cs1 (stereo not drawn)	nt	i	nt	nt	nt	i
COc1ccc2c(c1OC)C(=O)OC2CC(=O)c1ccc(O)cc1 (stereo not drawn)	i	i	i	i	i	i
COc1ccc2nc(N3C(=O)CNC3=S)sc2c1	i	64.1	i	i	i	i
CC(C)(C)OC(=O)NN1CC(=O)N2Cc3[nH]c4ccccc4c3C[C@H]2C1=O	i	i	i	i	i	i
CCn1cc(C(=O)O)c(=O)c2cc(F)c(N3CCN(C(=S)NC(=O)c4cccc(F)c4)CC3)cc21	i	i	i	i	i	i
O=C(c1cccnc1)N1CCN(c2ccc(Cl)cc2)CC1	i	32.1	i	i	i	i
NC(=O)c1ccc(N=Cc2c(O)n(Cc3ccco3)c(=O)[nH]c2=O)cc1	i	36	i	i	i	i
O=C(CSc1ccccc1)N1CCCC(N2CCN(c3cccc(Cl)c3)CC2)C1 (stereo not drawn)	i	i	i	i	i	i
O=C(COc1ccccc1[N+](=O)[O-])N/N=C/C=C/c1ccco1	i	49	i	i	i	i
SMILES	Mtb betalactam	GDH-TPI inh	Mtb UGM inh	Rv3671c inh	RecA intein inh	Mtb FBA inh
O=C(COc1ccc2c3c(c(=O)oc2c1)CCC3)NCc1cccnc1	i	i	i	i	i	i
COc1cccc(-c2cnc3c(NC=O)cc(-c4ccccc4Oc4ccccc4)cn23)c1	nt	i	nt	nt	nt	i
O=C(NCCc1ccc(F)cc1)c1cccc2c1C(=O)c1ccc(N3CCC(Cc4ccccc4)CC3)cc1S2(=O)=O	i	i	11	i	nt	i
COc1ccc2cc3cc(C(=O)NCC4COc5ccccc5O4)oc3nc2c1 (stereo not drawn)	i	i	i	i	i	152.1
O=C(Cn1cc(C(=O)c2ccco2)c2ccccc21)Nc1ccccc1	i	34.4	i	i	i	i
O=C(O)CCn1c2ccccc2c2nc3ccccc3nc21	i	31.4	i	i	i	i
Cc1noc(/C=C/N(C)C)c1S(=O)(=O)N1CCCC(C(=O)NCc2ccccc2Cl)C1 (stereo not drawn)	i	32	i	i	nt	i
O=c1[nH]ncc(N/N=C\c2ccc(O)cc2O)c1Cl	i	38	i	i	i	i
CCOc1ccccc1C(=O)N/N=C/c1ccoc1	i	i	i	nt	i	i
COC(=O)Cc1c(C)c2ccc(OCC(=O)N(C)C)cc2oc1=O	i	i	i	i	i	138
COc1ccccc1N1CCc2c(C)nc3c(OC)cccc3c21	i	46	i	i	i	i
CCOC(=O)COc1ccccc1C(=O)c1cnn(-c2ccccc2)c1	i	i	i	i	i	i
Cc1cc(C)c(S(C)(=O)=O)c(Oc2ccc(F)cc2)n1	i	i	i	i	i	i
Cc1nc(-c2ccccc2)sc1-c1ccnn1C	i	i	i	i	i	124
CC1CCN(CCc2nc3cc(NC(=O)COc4ccc([N+](=O)[O-])cc4)ccc3n2C)CC1	i	i	i	i	i	i
Cc1ccc2nc(SCC(=O)NCc3ccc(F)cc3)nc(=O)n2c1	i	i	i	i	i	i
Cc1ccc(/C=N/NC(=O)c2ccncc2)o1	i	38.1	i	i	i	i
O=C(CSc1n[nH]c(-c2ccc(S(=O)(=O)NC3CCCCC3)cc2)n1)N1CCCC1	i	i	i	i	i	125
O=C(NCc1ccc(OC(F)(F)F)cc1)c1cccc2c1C(=O)c1ccc(N3CCCCC3)cc1S2(=O)=O	i	i	20	i	nt	i
Oc1ccc(-c2cn3ccccc3n2)cc1O	i	i	i	i	i	i
CCCc1[nH]nc2c1C(c1cc(OC)ccc1F)C(C#N)=C(N)O2 (stereo not drawn)	i	i	i	i	i	i
O=c1[nH]cccc1-c1nc2ccccc2n1Cc1ccccc1F	i	i	i	i	i	121.8
COc1cc(C(=O)Nc2ccc3c(c2)CCCN3C(=O)c2ccco2)c([N+](=O)[O-])cc1OC	i	i	i	i	i	i
COc1ccc(CC(N)c2csc(Nc3ccc(C(C)=O)cc3)n2)cc1 (stereo not drawn)	nt	38.4	nt	nt	nt	i
CCC(C)OC(=O)c1c(N)n(Cc2cccs2)c2nc3ccccc3nc12 (stereo not drawn)	i	i	i	i	i	137.0
COc1ccc(-c2nc3c(Cl)cc(C(F)(F)F)cn3c2Cc2cccc(F)c2)cc1OC	nt	nt	nt	nt	nt	i

Screens from PubChem.
